Test results published in PubChem BioAssay AID1159580 (chemical genetic matrix, 2015).
The campaign covered roughly 5,500 compounds. About 2,000 (36%) were called active. Inconclusive results (about 18%) are left out. This is one part of the list. Unmarked numbers belong to inactive results. No stated cut-off is given here; in the data, active means normalized growth mostly below about 0.91 (no sharp cut-off); inconclusive means no clear call, values can overlap the other calls; inactive means mostly above about 0.92.

Assay: chemical genetic growth profiling, strain panel (AID 1159580);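 further: tested at 20 µM; growth read once vehicle control cultures reached saturation at 30 °C; 1 = growth at the plate median or of vehicle wells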
Settings: S. cerevisiae deletion strains, growth OD

What does the source list for `O=c1[nH]c2ccccc2n1CCCN1CCC(n2c(=O)[nH]c3cc(Cl)ccc32)CC1`?
normalized growth (locus YAL013W, strain DEP1, stronger effect = lower value): 0.982; normalized growth (locus YAL021C, strain ccr4, stronger effect = lower value): 0.982; normalized growth (locus YAL026C, strain drs2, stronger effect = lower value): 1.01; normalized growth (locus YAL030W, strain snc1, stronger effect = lower value): 0.991; normalized growth (locus YAL040C, strain CLN3, stronger effect = lower value): 1; normalized growth (locus YBL061C, strain skt5, stronger effect = lower value): 0.981; normalized growth (locus YBR009C, strain hhf1, stronger effect = lower value): 0.967; normalized growth (locus YBR023C, strain chs3, stronger effect = lower value): 0.982; normalized growth (locus YBR171W, strain sec66, stronger effect = lower value): 0.979; normalized growth (locus YBR231C, strain swc5, stronger effect = lower value): 0.945; normalized growth (locus YBR279W, strain paf1, stronger effect = lower value): 0.992; normalized growth (locus YCL011C, strain gbp2, stronger effect = lower value): 0.987; normalized growth (locus YCL016C, strain dcc1, stronger effect = lower value): 0.989; normalized growth (locus YCL061C, strain MRC1 (second series), stronger effect = lower value): 1.01; normalized growth (locus YCL069W, strain vba3, stronger effect = lower value): 0.978; normalized growth (locus YCR088W, strain abp1, stronger effect = lower value): 0.983; normalized growth (locus YDL005C, strain med2, stronger effect = lower value): 0.971; normalized growth (locus YDL040C, strain nat1, stronger effect = lower value): 0.959; normalized growth (locus YDR001C, strain nth1, stronger effect = lower value): 0.969; normalized growth (locus YDR069C, strain doa4, stronger effect = lower value): 0.971; normalized growth (locus YDR137W, strain rgp1, stronger effect = lower value): 1.05; normalized growth (locus YDR159W, strain sac3, stronger effect = lower value): 0.956; normalized growth (locus YDR195W, strain ref2): 0.979; normalized growth (locus YDR297W, strain sur2, stronger effect = lower value): 0.984; normalized growth (locus YDR334W, strain swr1, stronger effect = lower value): 0.976; normalized growth (locus YDR335W, strain msn5, stronger effect = lower value): 0.961; normalized growth (locus YDR363W, strain ESC2, stronger effect = lower value): 1; normalized growth (locus YDR392W, strain spt3, stronger effect = lower value): 0.942; normalized growth (locus YEL003W, strain gim4, stronger effect = lower value): 0.976; normalized growth (locus YEL037C, strain rad23, stronger effect = lower value): 0.974; normalized growth (locus YEL061C, strain CIN8 (second series), stronger effect = lower value): 0.98; normalized growth (locus YER002W, strain NOP16, stronger effect = lower value): 0.997; normalized growth (locus YER015W, strain faa2, stronger effect = lower value): 0.976; normalized growth (locus YER016W, strain bim1, stronger effect = lower value): 1; normalized growth (locus YER111C, strain swi4, stronger effect = lower value): 0.976; normalized growth (locus YER155C, strain BEM2 (second series), stronger effect = lower value): 0.863 (active); normalized growth (locus YFR010W, strain ubp6, stronger effect = lower value): 0.951; normalized growth (locus YGL167C, strain pmr1, stronger effect = lower value): 0.964; normalized growth (locus YGL173C, strain kem1, stronger effect = lower value): 0.964; normalized growth (locus YGL227W, strain vid30, stronger effect = lower value): 0.972; normalized growth (locus YGL240W, strain doc1, stronger effect = lower value): 0.927; normalized growth (locus YGL253W, strain hxk2, stronger effect = lower value): 1.01; normalized growth (locus YGR078C, strain PAC10, stronger effect = lower value): 1.01; normalized growth (locus YGR229C, strain SMI1, stronger effect = lower value): 1.01; normalized growth (locus YHR013C, strain ard1, stronger effect = lower value): 0.965; normalized growth (locus YHR027C, strain rpn1, stronger effect = lower value): 0.997; normalized growth (locus YHR030C, strain SLT2, stronger effect = lower value): 1.02; normalized growth (locus YHR079C, strain IRE1, stronger effect = lower value): 0.994; normalized growth (locus YHR142W, strain chs7, stronger effect = lower value): 0.981; normalized growth (locus YJL092W, strain hpr5, stronger effect = lower value): 0.965; normalized growth (locus YJL095W, strain BCK1 (second series), stronger effect = lower value): 0.982; normalized growth (locus YJL095W, strain BCK1, stronger effect = lower value): 0.997; normalized growth (locus YJL115W, strain asf1, stronger effect = lower value): 0.994; normalized growth (locus YJL129C, strain trk1, stronger effect = lower value): 0.916; normalized growth (locus YJL154C, strain vps35, stronger effect = lower value): 0.958; normalized growth (locus YJL164C, strain tpk1, stronger effect = lower value): 0.997; normalized growth (locus YJL166W, strain qcr8, stronger effect = lower value): 0.929; normalized growth (locus YJL187C, strain SWE1, stronger effect = lower value): 0.978; normalized growth (locus YJR066W, strain TOR1, stronger effect = lower value): 0.932; normalized growth (locus YKL160W, strain elf1, stronger effect = lower value): 0.964; normalized growth (locus YKR026C, strain gcn3, stronger effect = lower value): 0.982; normalized growth (locus YKR091W, strain srl3, stronger effect = lower value): 0.984; normalized growth (locus YLL001W, strain dnm1, stronger effect = lower value): 0.917; normalized growth (locus YLL026W, stronger effect = lower value): 0.969; normalized growth (locus YLL041C, strain sdh2, stronger effect = lower value): 0.988; normalized growth (locus YLR027C, strain aat2, stronger effect = lower value): 0.972; normalized growth (locus YLR113W, strain HOG1, stronger effect = lower value): 1; normalized growth (locus YLR221C, strain rsa3, stronger effect = lower value): 1.01; normalized growth (locus YLR258W, strain gsy2, stronger effect = lower value): 0.998; normalized growth (locus YLR262C, strain YPT6 (second series), stronger effect = lower value): 0.999; normalized growth (locus YLR320W, strain mms22, stronger effect = lower value): 1; normalized growth (locus YLR342W, strain FKS1, stronger effect = lower value): 0.933; normalized growth (locus YLR357W, strain rsc2, stronger effect = lower value): 0.937; normalized growth (locus YLR370C, strain arc18, stronger effect = lower value): 0.966; normalized growth (locus YLR384C, strain iki3, stronger effect = lower value): 0.978; normalized growth (locus YML120C, strain ndi1, stronger effect = lower value): 0.962; normalized growth (locus YMR058W, strain fet3, stronger effect = lower value): 0.959; normalized growth (locus YMR125W, strain sto1, stronger effect = lower value): 1.02; normalized growth (locus YMR129W, stronger effect = lower value): 0.982; normalized growth (locus YMR205C, strain PFK2, stronger effect = lower value): 0.978; normalized growth (locus YMR231W, strain pep5, stronger effect = lower value): 0.977; normalized growth (locus YMR307W, strain GAS1, stronger effect = lower value): 0.992; normalized growth (locus YNL071W, strain lat1, stronger effect = lower value): 0.989; normalized growth (locus YNL175C, strain NOP13, stronger effect = lower value): 1.01; normalized growth (locus YNL183C, strain NPR1, stronger effect = lower value): 0.955; normalized growth (locus YNL197C, strain WHI3, stronger effect = lower value): 1.02; normalized growth (locus YNL209W, strain ssb2, stronger effect = lower value): 0.992; normalized growth (locus YNL224C, strain SQS1, stronger effect = lower value): 1; normalized growth (locus YNL248C, strain rpa49, stronger effect = lower value): 0.996; normalized growth (locus YNL322C, strain KRE1 (second series), stronger effect = lower value): 0.975; normalized growth (locus YNR049C, strain mso1, stronger effect = lower value): 0.983; normalized growth (locus YOR001W, strain rrp6, stronger effect = lower value): 0.952; normalized growth (locus YOR070C, strain gyp1, stronger effect = lower value): 0.991; normalized growth (locus YOR080W, strain dia2, stronger effect = lower value): 0.96; normalized growth (locus YOR083W, strain WHI5 (second series), stronger effect = lower value): 0.926; normalized growth (locus YOR083W, strain WHI5, stronger effect = lower value): 0.911; normalized growth (locus YOR106W, strain vam3, stronger effect = lower value): 0.927; normalized growth (locus YOR231W, strain MKK1, stronger effect = lower value): 1.01; normalized growth (locus YOR265W, strain rbl2, stronger effect = lower value): 0.986; normalized growth (locus YOR270C, strain vph1, stronger effect = lower value): 0.936; normalized growth (locus YOR290C, strain snf2, stronger effect = lower value): 0.988; normalized growth (locus YPL051W, strain arl3, stronger effect = lower value): 0.971; normalized growth (locus YPL078C, strain atp4, stronger effect = lower value): 0.926; normalized growth (locus YPL106C, strain sse1, stronger effect = lower value): 0.998; normalized growth (locus YPL240C, strain hsp82, stronger effect = lower value): 0.997; normalized growth (locus YPL241C, strain CIN2, stronger effect = lower value): 1.01; normalized growth (locus YPL256C, strain CLN2, stronger effect = lower value): 0.995
